A selection: hits, their analogues and other compounds. The true share with any hit is near 4.7%.
TRHR agonist = qHTS for Small Molecule Agonists and Allosteric Enhancers of Human TRH Receptor: Primary Screen for Agonists. TRHR cells, calcium flux fluo-8, FDSS agonist mode. activation, % at 2 µM. actives 0.18% (n = 360,000). AID 493084, 2011; note: 0% is about no effect
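Steps: seed TRHR cells overnight; add fluo-8 no-wash Ca dye, RT 30 min–1.5 h; record 10 s baseline; pin-transfer compounds; monitor fluorescence 1 cycle/s for the agonist window. Calcium increases flag candidate agonists.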
TRHR enhancer = qHTS for Small Molecule Agonists and Allosteric Enhancers of Human TRH Receptor: Primary Screen for Enhancers. actives 0.66% (n = 360,000). TRHR cells, fluo-8 calcium fluorescence, EC20 TRH enhancement. enhancement, % at 2 µM. Thyrotropin-releasing hormone receptor (Homo sapiens), P34981. AID 493056, 2011; in the data active = enhancement above about 30%; note: 0% is about no effect
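TRHR-expressing cells loaded with fluo-8 calcium dye were read kinetically (ex 480/em 530) during compound addition, then stimulated with an EC20 of TRH (10 nM final). Enhancement of the Gq-mediated intracellular calcium response was scored.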
D1 antag = Antagonist of Human D 1 Dopamine Receptor: qHTS; D(1A) dopamine receptor (Homo sapiens), P21728; HEK293 TREx D1 cells, calcium flux, dopamine EC80; stronger effect = lower value; activity change, negative = inhibition, % at 10 µM; actives 3.2% (n = 360,000); AID 504652, 2011; in the data active = activity change below about -30%; note: % is set by controls: 0 for no effect and ±100 for the full control effect
Target sequence (P21728 whole entry, looked up): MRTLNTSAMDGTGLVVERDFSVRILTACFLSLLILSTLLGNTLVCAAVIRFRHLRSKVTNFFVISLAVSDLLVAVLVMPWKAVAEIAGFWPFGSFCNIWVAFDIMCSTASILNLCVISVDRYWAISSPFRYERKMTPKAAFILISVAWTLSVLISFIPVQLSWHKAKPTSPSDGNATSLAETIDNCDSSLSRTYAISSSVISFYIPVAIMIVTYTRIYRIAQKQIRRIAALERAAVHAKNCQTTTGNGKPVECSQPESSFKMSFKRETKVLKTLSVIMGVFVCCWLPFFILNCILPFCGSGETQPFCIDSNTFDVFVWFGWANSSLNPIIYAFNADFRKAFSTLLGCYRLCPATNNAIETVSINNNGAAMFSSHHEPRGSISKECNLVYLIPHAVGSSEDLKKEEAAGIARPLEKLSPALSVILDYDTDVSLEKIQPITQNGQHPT
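Using tetracycline-induced force-coupled D1 Hek293 cells and a calcium dye, signals were followed for 180 s after compound, then for 180 s after EC80 dopamine, to detect inhibitors.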
D1 agonist = Allosteric Agonists of the Human D1 Dopamine Receptor: qHTS; AID 504660, 2011; actives 1% (n = 360,000); HEK293 T-REx D1 cells, calcium flux, agonist mode; activation, % at 2 µM; D(1A) dopamine receptor (Homo sapiens), P21728; note: 0% is about no effect
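Agonism was scored from calcium flux recorded over 180 s (1 read/s) after pintool compound addition, following a 10-cycle baseline. Cells were inducible force-coupled HEK293 TREx D1, plated overnight at 30 C and loaded with no-wash calcium dye.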
D1 potentiator = Potentiators of Human D1 Dopamine Receptor: qHTS; HEK293 TREx D1 cells, calcium flux, dopamine EC20 potentiation; potentiation, % at 10 µM; actives 0.036% (n = 360,000); D(1A) dopamine receptor (Homo sapiens), P21728; in the data active = potentiation above about 30%; note: 0% is about no effect
* hit, by the source's call; . = no result given; ! = a repeat was not active. Cut-off read from the data, not from the text of the source, unless noted: active = activation above about 30%; inactive = the rest.

SMILES	TRHR agonist	TRHR enhancer	D1 antag	D1 agonist	D1 potentiator
COc1cccc(NC(=O)c2cccc(N3C(=O)C4CCC(C)CC4C3=O)c2)c1 (stereo unspecified)	0	5	-2	0	-2
O=C1CN(C(=O)c2ccc(S(=O)(=O)N3CCCCC3)cc2)C(c2ccc(F)cc2)c2cc(F)ccc2N1 (stereo unspecified)	1	-11	11	5	0
Cc1ccc(CNC(=O)c2cc3c(=O)n(C)c4ccccc4c3n2C)o1	-1	-4	-45*	-1	.
Cc1nc(-c2ccc(S(=O)(=O)N3CCN(c4ccccc4F)CC3)cc2)co1	0	-4	-34*	1	-5
Cn1c(=O)[nH]c(=O)c2c1nc1n2CCN1c1ccccc1	-1	7	12	0	-2
O=[N+]([O-])c1ccccc1S(=O)(=O)Nc1ccc(-c2ccc3nncn3n2)cc1	0	17	2	3	-1
COc1ccccc1C(=O)N1CCC(c2c[nH]c3ccccc23)(c2c[nH]c3ccccc23)CC1	0	-5	12	1	-3
CCc1ccc(NC(=O)CC2C(=O)N(c3cccc(C)c3)C(=O)N2Cc2cccs2)cc1 (stereo unspecified)	1	0	-38*	3	-3
Cc1ccc(NC(=O)COc2ccccc2)cc1Cl	0	7	6	8	-3
COc1cccc(C(=O)N(C)CC2CCN(CCc3cccc(C(F)(F)F)c3)CC2)c1	0	4	-32*	-3	5
CCCCCCCC1CC(CSc2ncn[nH]2)OC1=O (stereo unspecified)	0	-3	-13	-2	-7
CN(C)c1ccc(C(CNS(=O)(=O)c2ccc(F)cc2)N2CCCC2)cc1 (stereo unspecified)	-1	-1	7	59*	6
COc1ccc(NS(=O)(=O)c2ccc(-c3cnc(C4CC4)o3)cc2)cc1OC	0	-7	-31*	17	-7
CCNC(=O)N1CCN(CCCC(c2ccc(F)cc2)c2ccc(F)cc2)CC1	4	-9	-73*	21	-4
CCOc1ccc(-c2nonc2NC(=O)c2oc3ccc(Cl)cc3c2C)cc1	0	-1	-32*	1	3
Fc1c(F)c(C(F)(F)F)c(F)c(F)c1N/N=C\c1cccs1	2	-4	-34*	12	-4
COc1ccccc1NC(=O)COC(=O)CCC(=O)c1cccs1	0	-8	-17	0	-5
C=CCNC(=O)c1onc(CSc2ccc(F)cc2)c1C(=O)O	-1	2	-34*	-2	-4
C/C(=C1/C(=O)N(c2ccc([N+](=O)[O-])cc2)N=C1c1ccccc1)N(C)C	0	-7	0	34*	-5
CCOc1ccc(NC(=O)c2ccc(NC(=O)CCS(=O)(=O)c3cccs3)cc2)cc1	1	-8	5	3	0
CC(Oc1cc2oc(=O)c3c(c2cc1Cl)CCCC3)C(=O)NCCN1CCOCC1 (stereo unspecified)	0	0	11	1	-6
O=C(COc1ccc(S(=O)(=O)Nc2ccc(Cl)cc2)cc1)N1CCOCC1	2	2	-13	31*	-4
Cc1ccc(C)c(N(CC(=O)NC2CCCC2)S(=O)(=O)c2ccccc2)c1	1	5	-5	9	-7
COc1cc(NC(=O)CN2C(=O)C(c3ccc(C)cc3)=NC23CCCCCC3)cc(OC)c1	2	3	15	4	5
Cc1cc(C)c([N+](=O)[O-])cc1-c1ccc(/C=N/c2c(-c3ccco3)nc3ccccn23)o1	2	-1	-50*	2	1
SMILES	TRHR agonist	TRHR enhancer	D1 antag	D1 agonist	D1 potentiator
Cc1ccc(SCc2[nH]nc3c2C2(C(=O)Nc4ccc(F)cc42)C(C#N)=C(N)O3)cc1 (stereo unspecified)	0	3	-1	2	-6
CCOC(=O)[C@H]1[C@H]2COc3ccc(Cl)cc3[C@@H]2N2C(=O)CN(CC3CCCO3)C(=O)[C@@]12C (stereo partly specified)	0	-7	.	-1	-8
CCCn1cc(S(=O)(=O)c2ccc(C)cc2)c(=O)c2cc(F)c(N3CCCC3)cc21	0	0	-6	1	-1
CC1=C(c2ccc(C)c(C)c2)S(=O)(=O)N=C1N1CCC(C(=O)NC(C)c2ccccc2)CC1 (stereo unspecified)	0	4	-75*	2	-6
O=C1c2ccccc2N2C(=O)c3ccccc3C2N1Cc1ccco1 (stereo unspecified)	-1	-4	-50*	0	-3
CC(=O)Nc1ccc(C(=O)COC(=O)c2ccco2)c(F)c1	0	-2	-1	7	6
CCc1ccc(NC(=S)NCc2ccccc2)cc1	-1	-1	-38*	6	-7
Cc1nc(SCc2ccc(Br)cc2)[nH]c(=O)c1C	0	-2	-41*	3	-18
Cc1cc(C)c(S(=O)(=O)c2cccc(Cl)c2)c(Cl)n1	0	1	-2	3	-2
CC(=O)NNc1ncnc2c1cnn2-c1ccc(C)c(Cl)c1	1	31*	-10	7	2
O=C(COc1ccc(Cl)cc1)OCC(=O)c1ccc[nH]1	-1	11	-11	-1	-10
COC(=O)CCn1nc(-c2ccc(C)cc2)c2ccccc2c1=O	-1	-7	-21	1	-6
CC(C)(C)OC(=O)N1CCC(Cc2cc(-c3cccnc3)no2)(C(=O)O)CC1	0	4	2	1	-6
CC1CCc2sc(C(=O)NC3CCN(Cc4ccccc4)CC3)cc2C1 (stereo unspecified)	0	11	-16	37*	.
CC/C(=N\NC(=O)c1csc(C)c1C)c1cccs1	0	8	0	0	-1
CCOCCCNC(=O)C1CCCN(Cc2nc(-c3ccc(CC)cc3)oc2C)C1 (stereo unspecified)	-1	32*	-2	3	-4
Cc1[nH]c2ccc(F)cc2c1CCN(Cc1cccnc1)C(=S)Nc1ccc(F)cc1	0	-1	-37*	21	-12
COc1cccc2sc(N(CCCN(C)C)C(=O)c3sc4ccccc4c3Cl)nc12	2	10	-73*	4	-11
NC(=O)[C@@H]1CCCNc2c(I)cc([N+](=O)[O-])cc2C(=O)N[C@@H](CCCN=C(N)N)C(=O)N[C@@H](CCCN=C(N)N)C(=O)N1	0	10	-39*	0	-4
CNS(=O)(=O)c1cc(-c2nnc(Nc3ccc(NC(C)=O)cc3)c3ccccc23)ccc1C	0	0	6	1	-1
Cc1ccc(S(=O)(=O)N(C)CC(=O)Nc2cc(C)ccn2)cc1	0	17	-7	1	18
N#Cc1ccsc1NC(=O)CN1C(=O)NC2(CCCC2)C1=O	1	-26	-33*	1	-8
CC(=O)c1ccc(N2CCN(S(=O)(=O)c3ccc(-c4cc(C)no4)s3)CC2)cc1	0	-1	-22	9	-8
